{"source": "the supplement of paper PMC11417369", "note": "± gives the standard deviation of the averaged measurements. In all, about 25,000 sequences were measured (“ln(normalized median fluorescence intensity)”: median about 7.9, highest 2% from about 11 on). What follows is part of a selection rich in the highest values, with near analogues and random picks from the rest."}
{"tested_on": "PfAP2-I AP2 domain 3 (GST-tagged)", "experiment": "gcPBM binding intensity (ln(normalized median fluorescence intensity)); higher = stronger DNA binding", "how_it_was_run": "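Binding intensity is defined as the maximum Masliner-normalised natural-log median intensity across replicate spots for either probe orientation. It was measured on an Agilent 4 × 180k array of primer-extended double-stranded 36-bp intergenic genomic probes and negative controls, to which GST-tagged P. falciparum DNA-binding domains made in E. coli were applied for 1 h in 1× PBS with 1% milk, 0.2 mg/ml BSA, 0.5% salmon testes DNA and 0.03% Triton X-100. Detection was by Alexa488 anti-GST antibody and scanning at 488 nm.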"}
{"sequence": "AACATACATAAACACACACACACACCCACAGAGACA [CACACA_site4430]", "gcPBM binding intensity (ln)": "8.32 ± 0.22"}
{"sequence": "TAAATATATTAAGCTTGTACATGAAAAAAAAAAAAA [XGTACX_site3264]", "gcPBM binding intensity (ln)": "8.1 ± 0.59"}
{"sequence": "TTTTTTTGTTAAAAGGTGCTAATATATATAAGTGCT", "gcPBM binding intensity (ln)": "10.1 ± 0.45"}
{"sequence": "ACGCAATATTAACAAGTGCATTATAACACATAACAT", "gcPBM binding intensity (ln)": "11.3 ± 0.61"}
{"sequence": "CGGATGAATATATATGCACACATCTTTTGTAAAAAT [CACACA_site3190]", "gcPBM binding intensity (ln)": "9.16 ± 0.11"}
{"sequence": "TTTTTTTCATAATATACACACAAAAAAAAAAAAAAA [CACACA_site3224]", "gcPBM binding intensity (ln)": "8.12 ± 0.68"}
{"sequence": "AAATAACCCACGTGCATGCACTTCAATAACTGAACT", "gcPBM binding intensity (ln)": "11.3 ± 0.14"}
{"sequence": "ACTAGACAAAATATAATGCACACTATTATTTTTATT [CACACA_site2726]", "gcPBM binding intensity (ln)": "10.9 ± 0.65"}
{"sequence": "ATGTTATAAGATTTATGTACACACATATACACACCT [XGTACX_site1316]", "gcPBM binding intensity (ln)": "8.35 ± 0.21"}
{"sequence": "TTTATACAAACAACTTTATATTAATGTTTAACGGAG [GTGCAC_negctrl_site396]", "gcPBM binding intensity (ln)": "7.6 ± 0.42"}
{"sequence": "AAAATTTAATATAATGCACACATAAAACAAAAACAA [CACACA_site8071]", "gcPBM binding intensity (ln)": "10.9 ± 0.64"}
{"sequence": "TGTAATGTTTACAACACACAAATTATAAATACAAAA [CACACA_site5047]", "gcPBM binding intensity (ln)": "7.67 ± 0.59"}
{"sequence": "ACAAAGTAAAATAATGCATGTAGGTATACATAATTA [TGCATGCA_site607]", "gcPBM binding intensity (ln)": "7.71 ± 0.81"}
{"sequence": "ATTAGCAACATTGATAAATATAAACACACGAAAACA [TGCATGCA_negctrl_site97]", "gcPBM binding intensity (ln)": "8.09 ± 0.68"}
{"sequence": "TATATTATATATATACTGCACTGTTTTACAAAATTA", "gcPBM binding intensity (ln)": "10.8 ± 0.57"}
{"sequence": "GATATAATGTGTTTGGTATTCTTGATAGATAGTTTT [CACACA_negctrl_site1711]", "gcPBM binding intensity (ln)": "7.7 ± 0.47"}
{"sequence": "TTATACAGGACAATAGTGCACATAAATATATGTATA", "gcPBM binding intensity (ln)": "11.2 ± 0.51"}
{"sequence": "TATATGAAGTACACAATACACACTAATTATATATAA [CACACA_site2608]", "gcPBM binding intensity (ln)": "8.155 ± 0.035"}
{"sequence": "AATATAATATAATGCACACATAAAAAAAAAAAAAAA [CACACA_site304]", "gcPBM binding intensity (ln)": "11.1 ± 0.87"}
{"sequence": "ATTACAATATATACGTGTACATATTACCACCGCTAC [XGTACX_site2308]", "gcPBM binding intensity (ln)": "8.46 ± 0.7"}
{"sequence": "ATTGATTATTTTCTAGTGCATAAAATAATTTTTTTT", "gcPBM binding intensity (ln)": "10.5 ± 0.51"}
{"sequence": "ATTAGTATAATGTAACTTAGTTAATAGTGCTAATAT [CACACA_negctrl_site764]", "gcPBM binding intensity (ln)": "9.54 ± 0.4"}
{"sequence": "TATACAACTTTATGAAGTACAAAAAGTTCTATATAT [XGTACX_site3866]", "gcPBM binding intensity (ln)": "7.52 ± 0.44"}
{"sequence": "ACTTTAAAAAGATTCACACAAAATATATAAAAATAT [CACACA_site5334]", "gcPBM binding intensity (ln)": "7.75 ± 0.39"}
{"sequence": "CAATGCAAGGCTTAAAAAAATGGGCATATTATATAT [GTGCAC_negctrl_site304]", "gcPBM binding intensity (ln)": "7.79 ± 0.83"}
{"sequence": "TTAAAAAAATATTGAAGTACACACATTATAAACTTT [XGTACX_site3548]", "gcPBM binding intensity (ln)": "7.89 ± 0.38"}
{"sequence": "GAAAAAAAAATATCTTGTACTTACATAACTATTGGT [XGTACX_site5326]", "gcPBM binding intensity (ln)": "7.61 ± 0.5"}
{"sequence": "ATATATCTTTATATAGTGCATTAAATATGTTGTAAT [GTGCAC_site9953]", "gcPBM binding intensity (ln)": "11.5 ± 0.54"}
{"sequence": "TTTATACATACATTCGTGCACATACGTATAACATAT", "gcPBM binding intensity (ln)": "11.2 ± 0.19"}
{"sequence": "TAATTTCTTAGGTATTGTACAAATATTATATGATAT [XGTACX_site256]", "gcPBM binding intensity (ln)": "7.55 ± 0.59"}
{"sequence": "TGCATAATTAAAAATGGTACACTGTATTTATAATAT [XGTACX_site1575]", "gcPBM binding intensity (ln)": "7.95 ± 0.61"}
{"sequence": "GTTATAACTCAAATATGTACATATTATAAAACATAT [XGTACX_site6693]", "gcPBM binding intensity (ln)": "7.92 ± 0.47"}
{"sequence": "ATATATATATTATATGCACACTAATAAGACTATTTA [CACACA_site5880]", "gcPBM binding intensity (ln)": "9.66 ± 0.11"}
{"sequence": "ATACGTGGGCAAAAAGTGCATATAATCAAAAAAAAA [GTGCAC_site9961]", "gcPBM binding intensity (ln)": "10.4 ± 0.11"}
{"sequence": "AAATAATTATTTATCACACATATGTATTTATATATA [CACACA_site4589]", "gcPBM binding intensity (ln)": "7.66 ± 0.43"}
{"sequence": "ATCTGTCGACAGGACAGTACACAGTAGCCAGTAACT [XGTACX_site2001]", "gcPBM binding intensity (ln)": "7.63 ± 0.76"}
{"sequence": "GAAATAAAAAGAAATGCATGTAATTTTTTTTTTTTT [TGCATGCA_site928]", "gcPBM binding intensity (ln)": "7.61 ± 0.83"}
{"sequence": "AATAATATATATTACACACGCATCGTTCATTTATTT [CACACA_site2391]", "gcPBM binding intensity (ln)": "7.87 ± 0.92"}
{"sequence": "TATTCGTGCAATAGTAGTACACTTATAAATTATTCT [XGTACX_site4899]", "gcPBM binding intensity (ln)": "10.7 ± 0.61"}
{"sequence": "CATTATCATGTTTTTTGTACTCATAATAAAAAGCAG [XGTACX_site2056]", "gcPBM binding intensity (ln)": "8.03 ± 0.21"}
{"sequence": "GAAAGAAGCATAAATGTACACACATATTTATATATT [CACACA_site8368]", "gcPBM binding intensity (ln)": "7.74 ± 0.4"}
{"sequence": "TATTCGTGCAATAATAGTACACTTATAAATTATTCA [XGTACX_site8993]", "gcPBM binding intensity (ln)": "11.2 ± 0.66"}
{"sequence": "ATAGTTACACAATGGTGTACAAGTCAATATATTTCT [XGTACX_site4614]", "gcPBM binding intensity (ln)": "7.95 ± 0.33"}
{"sequence": "CTTTTTAAATTAAAATGTACAGAAAAATATTATTAT [XGTACX_site8760]", "gcPBM binding intensity (ln)": "7.72 ± 0.69"}
{"sequence": "ATATATATATATAAAGTGCAAAAATGAAAGTAAGAC [GTGCAC_site9850]", "gcPBM binding intensity (ln)": "10.4 ± 0.21"}
{"sequence": "TTTATTTGTGCATATACACACTTAAATATGTTTATT [CACACA_site7772]", "gcPBM binding intensity (ln)": "9.405 ± 0.035"}
